A selection: hits, their analogues and other compounds. The true share with any hit is near 4%.
p53null 32C kill – selectivity test: cytotoxicity in p53 null cells, permissive temperature; H1299-neo p53 null cells, ATP luminescence, 24 h, 32C; Potency, µM (highest dose often 46.1 µM), for inactives: at the highest dose activity change, negative = cytotoxicity, actives largely listed as cytotoxic; 55,000 compounds, 0.62% hits; AID 903;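 also: potency is read from the fitted curve at half-maximal effect; 0% = DMSO only and -100% = full killing by 100 µM tamoxifen; nearly all actives have a fitted effect of over 55% in size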
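Cytotoxicity: H1299-neo (no p53), 32C, 24 h treatment. Concentrations up to 46 uM. Readout cellular ATP, luminescence. Normalization to DMSO basal and tamoxifen 100 uM maximal kill.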
NTMT1 inh – NTMT1 methyltransferase inhibition | Q9BV86 | NTMT1 MTase-Glo SAH luminescence, purified enzyme | Potency, µM (series often up to 114 µM), for the others: top-dose activity change, negative = inhibition, hits mostly inhibitors | 59,000 compounds, 2.5% hits;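 also: potency is read from the fitted curve at half-maximal effect; plate controls were DMSO vehicle for no effect and no enzyme for full effect; nearly all actives have a fitted effect of over 65% in size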
Target sequence (Q9BV86 whole entry, looked up): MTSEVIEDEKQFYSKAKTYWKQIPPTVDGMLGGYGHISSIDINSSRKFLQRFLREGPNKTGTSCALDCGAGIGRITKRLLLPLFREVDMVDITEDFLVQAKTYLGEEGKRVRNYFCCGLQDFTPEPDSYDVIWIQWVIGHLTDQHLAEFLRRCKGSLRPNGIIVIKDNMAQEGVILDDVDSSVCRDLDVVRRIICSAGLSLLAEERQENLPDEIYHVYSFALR
GALC G270D up – raises human GALC G270D mutant activity in cells; P54803; AID 1159614; Potency, µM (top dose mostly 57.5 µM), most hits filed as activators; 145M-Twi-hGALC-G270D cells (Twitcher mouse brain line with human GALC G270D), HMU-beta-Gal fluorescence, 48 h; 45,000 compounds, 0.1% hits; also: potency is read from the fitted curve at half-maximal effect; 0% is about no effect; nearly all actives have a fitted effect of over 65% in size
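Fluorescence readout: HMU-β-gal cleavage by mutant GALC (0.1 mM final, citrate/phosphate pH 5.2 with 1 mg/mL taurocholate), stopped with carbonate/bicarbonate plus Triton X-100. Cells: murine Twitcher 145M-Twi expressing human G270D GALC; qHTS for activators.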
DRV1 agonist – GPR32 (DRV1) agonism, beta-arrestin recruitment; O75388; CHO-K1 GPR32 beta-arrestin PathHunter luminescence, 90 min; zero percent set by DMSO-only wells; activation, % at 76.9 µM; 48,000 compounds, 2.5% hits; AID 1346428;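 active = activation of at least 60% and not above a set upper limit, about 1 call in 100 departs from these limits; inconclusive = activation of 40% to 60%, or above that upper limit; inactive = activation under 40%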; also: 0% is about no effect
Target sequence (O75388 whole entry, looked up): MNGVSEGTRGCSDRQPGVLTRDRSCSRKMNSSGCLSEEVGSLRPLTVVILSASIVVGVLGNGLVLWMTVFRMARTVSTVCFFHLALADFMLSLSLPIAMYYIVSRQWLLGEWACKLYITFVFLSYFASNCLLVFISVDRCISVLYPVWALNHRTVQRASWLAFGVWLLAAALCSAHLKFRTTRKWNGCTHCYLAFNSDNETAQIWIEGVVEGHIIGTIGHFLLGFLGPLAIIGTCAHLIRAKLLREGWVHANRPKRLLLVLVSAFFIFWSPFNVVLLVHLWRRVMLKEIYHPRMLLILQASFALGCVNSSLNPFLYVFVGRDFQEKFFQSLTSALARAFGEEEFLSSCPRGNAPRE
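CHO-K1 cells stably expressing ProLink-tagged GPR32 and Enzyme Activator-tagged beta-arrestin were seeded at 2,500 cells/well overnight, exposed to compounds for 90 min at 37 °C, then read by beta-Gal complementation chemiluminescence after 1 h detection reagent.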
SKOV3 invasion – blocks SKOV3ip1 adhesion and invasion in omental model; SKOV3ip1-GFP adhesion/invasion on 3D omental model, fluorescence; Potency, µM (doses to about 45.8 µM), without a hit: top-dose activity change, negative = inhibition, actives largely listed as inhibitors; 46,000 compounds, 0.1% hits; AID 1963576;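 also: potency is read from the fitted curve at half-maximal effect; plate controls were DMSO wells for no effect and tomatine positive control wells for full effect; nearly all actives have a fitted effect of over 65% in size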
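Adhesion/invasion was scored as fixed GFP-labeled SKOV3ip1 cell counts (488/509 nm), normalized to DMSO and tomatine controls. Cancer cells in serum-free medium, with four compound doses (0.36-46 umol/L), sat 2 hr at RT then 16 hr at 37 C on a 48 hr fibroblast/mesothelial/ECM culture.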
p53null 39C kill – kills p53 null cells at the nonpermissive temperature. Potency, µM (doses to about 46.1 µM), inactives show top-dose activity, negative = cell killing, actives largely listed as cytotoxic. 55,000 compounds, 0.97% hits. AID 904. H1299 p53-null (neo) cells, 39C, ATPlite viability, 24 h;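 also: potency is read from the fitted curve at half-maximal effect; 0% = DMSO only and -100% = full killing by 100 µM tamoxifen; nearly all actives have a fitted effect of over 50% in size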
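Concentration-response (up to 46 uM) was run for 24 h at the nonpermissive 39C on H1299-p53A138V or H1299-neo cells. ATP content was measured with ATPlite luminescence. AC50 values were Hill-modeled after normalizing between DMSO and 100 uM tamoxifen killing.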
The depositor's hits bear a star; i = inactive; ? = inconclusive; nt = no result given; ! = not active in a repeat; [ ] = remark or other dose. Unless noted, calls follow the shape of the dose curve; as a rule, active = well fitted curve in the direction sought with a large enough effect; inconclusive = small, poorly fitted or top-dose-only effect, or another doubt; inactive = no such curve, though single readings can be large; an effect the other way counts as inactive or inconclusive.

SMILES | p53null 32C kill | NTMT1 inh | GALC G270D up | DRV1 agonist | SKOV3 invasion | p53null 39C kill
CCC1=C(C)C(=O)C(C)CC12C(=O)CCC2C(=O)O (stereo unspecified) | nt | 5%[57.5 µM] | nt | nt | nt | nt
C/C(=N\O)[C@@H](C)NCC(C)(C)CN[C@H](C)/C(C)=N/O | nt | 9%[57.5 µM] | i | 118* | nt | nt
N#Cc1ccc(Nc2ncc(-c3cccc4ccccc34)o2)cc1 | nt | 7% | nt | nt | nt | nt
CSc1ccc(CCNC(=O)Cn2ncc3c(=O)oc4ccccc4c32)cc1 | -13% | ? | i | 67* | i | -4%
CCc1ccc(NS(=O)(=O)c2ccc3[nH]cc(C(=O)NCCc4ccccc4)c(=O)c3c2)cc1 | -4% | 6% | i | -8 | 1% | -7%
Cc1cccc(-c2nc3c(cnn3-c3ccccc3)c(=O)n2-c2ccc(Br)cc2)c1 | -6% | 89µM* | i | -29 | -12% | -9%
O=C(O)CCCCN(CCc1ccccc1OCc1ccc(CCc2ccccc2)cc1)Cc1ccc(C(=O)O)cc1 | nt | -6% | nt | nt | nt | nt
CCCCCC=CCC=CCCCCCCCC(=O)OCC | nt | 0%[57.5 µM] | i | 63* | nt | nt
CN1CCN(c2ccc3nc(-c4cc(C(C)(C)C)c(OCCCC(=O)NCCCN=[N+]=[N-])c(C(C)(C)C)c4)[nH]c3c2)CC1 | nt | 0% | nt | nt | nt | nt
Oc1cccc(Nc2ncnc3sc4c(c23)CCCC4)c1 | 13% | 9% | i | 66* | 4% | 1%
Cc1ccc2nc(-c3cccc(N)c3)[nH]c2c1 | 13µM* | nt | nt | nt | nt | ?
CC(C)n1c(=N)c(C(=O)NCc2ccccc2)cc2c(=O)n3ccccc3nc21 | -3% | -2% | i | -8 | 0% | 2%
CCOc1ccc(CCNC(=O)CN2CCN(Cc3ccc(F)cc3Cl)C2=O)cc1OCC | -1% | ? | i | 75* | 6% | -8%
CCOC(=O)c1c(NC(=O)c2ccc(S(=O)(=O)N3CCC(C)CC3)cc2)sc2c1CCN(CC)C2 | -18% | 3% | i | -5 | ? | -8%
COc1ccc(N2CCN(C(=O)C3CCN(Cc4nc(-c5ccc(Cl)cc5)oc4C)CC3)CC2)cc1 | -4% | 89µM* | i | -13 | 25% | -23%
Cc1ccc(C)c(N2CCN(CCCNC(=O)c3cnn(-c4ccc(F)cc4)c3C3CCN(C(=O)OC(C)(C)C)CC3)CC2)c1 | 22% | -1% | i | -9 | -15% | 25µM*
Nc1nc(NC2CC2)cc(-c2cccc(Cl)c2Cl)n1 | nt | -14%[57.5 µM] | nt | nt | nt | nt
O=C(c1cc2sccc2n1Cc1ccccc1)N(CCc1ccc(O)c(O)c1)Cc1ccccc1 | nt | -2%[57.5 µM] | nt | nt | nt | nt
c1cncc(CNc2ncnc3ccc(-c4ccoc4)cc23)c1 | nt | -9% | nt | nt | nt | nt
CS(=O)(=O)c1ccc(C(=O)OCC(=O)N2CCN(Cc3ccccc3)CC2)cc1[N+](=O)[O-] | nt | -13%[57.5 µM] | nt | nt | nt | nt
COC(=O)[C@]1(C)CCC[C@@]2(C)[C@@H]3CC[C@@H]4C[C@@]3(CC[C@@H]21)C[C@H]4C(=O)O | nt | 7%[29.8 µM] | nt | nt | nt | nt
O=C(Nc1ccccc1Br)NC1CCN(c2ccc(C(F)(F)F)cn2)C1 (stereo unspecified) | nt | -1%[57.5 µM] | nt | nt | nt | nt
COc1ccc(CNC(=O)c2nc(S(=O)(=O)Cc3ccccc3)ncc2Cl)cc1 | -4% | 14% | i | -23 | 3.5µM* | 13µM*
O=C(O)C1(C(=O)O)CCC1.[NH2-].[NH2-].[Pt+2] | nt | 18µM* | i | 43 | nt | nt
COc1cccc(C2CC(=O)N3CN(C4CCCCC4)CSC3=C2C#N)c1 (stereo unspecified) | 23% | 11µM* | i | ? | -6% | 7%
SMILES | p53null 32C kill | NTMT1 inh | GALC G270D up | DRV1 agonist | SKOV3 invasion | p53null 39C kill
CCC(C)n1c(=N)c(C(=O)NC2CCCC2)cc2c(=O)n3ccccc3nc21 (stereo unspecified) | -8% | -3% | 10µM* | 1 | -12% | 36%
O=C(NCCc1ccccc1Cl)c1ccc2c(c1)nc1n2CCCCC1 | 3.2µM* | -7% | i | -17 | ? | 2.5µM*
COCCNC(=O)CSc1nnc(NC(=O)Nc2ccc(C)cc2)s1 | 13µM* | -3% | i | -7 | -2% | 3%
O=C1CCCC2=C1C(c1[nH]ncc1Cl)N=C(Nc1ccccc1)N2 (stereo unspecified) | nt | 1% | nt | nt | nt | nt
CC(=O)N1CCc2nc3sc(C(=O)c4ccc(F)cc4)c(N)c3c(C(F)(F)F)c2C1 | -10% | -6% | i | -17 | -46% | -9%
Cc1ccc(-c2ccc(CNc3nc(-c4ccccc4C(C)C)ncc3F)cc2)cn1 | nt | 11% | nt | nt | nt | nt
CN(C)CCC[C@@]1(c2ccc(F)cc2)OCc2cc(C#N)ccc21 | nt | 25µM* | i | -3 | nt | nt
CC[C@@H](C)[C@H](N)C(=O)N1Cc2ccccc2C1 | nt | -3%[57.5 µM] | nt | nt | nt | nt
COc1ccc(N2CCN(CCCNC(=O)c3ccc4nc(N5CCCCC5)sc4c3)CC2)cc1 | -10% | 22µM* | i | 2 | i | -23%
CCCCCC(O)CCCC(=O)O (stereo unspecified) | nt | nt | nt | 5 | nt | nt
N#Cc1c(-n2ncnc2-c2ccc(F)cc2)sc2c1CCCCC2 | 10µM* | -14% | i | 69* | -4% | ?
CC(=O)c1ccc(NC(=O)CC2Oc3ccc(C)cc3NC2=O)cc1 (stereo unspecified) | -3% | 0% | i | 65* | -1% | -3%
C=C[C@H]1[C@H](O[C@@H]2O[C@H](CO)[C@@H](O)[C@H](O)[C@H]2O)OC=C(C(=O)OC)[C@H]1C[C@@H]1c2cc(O)c(O)cc2CCN1C(C)=O | nt | 13%[12.6 µM] | nt | nt | nt | nt
Cc1cn(C2C[C@H](O)[C@@H](CO)O2)c(=O)[nH]c1=O (stereo partly specified) | nt | 11% | nt | nt | nt | nt
CCN(CCCNC(=O)CSc1cc(=O)n(CC)c2ccccc12)c1ccccc1 | -4% | ? | i | 117* | 1% | -3%
CCN(CC)CCNC(=O)c1ccc2c(c1)sc1nc(-c3ccc(F)cc3)cn12 | -2% | ? | i | -4 | ? | -14%
O=C(NCCc1ccc(Cl)cc1)c1cc2c(s1)-c1ccccc1OC2 | -9% | ? | i | 62* | -10% | -19%
O=C(NCCN1CCN(c2cccc(Cl)c2)CC1)Nc1ccccc1C(F)(F)F | 6% | -6% | i | -19 | -3% | -8%
O=C(COc1ccccc1Cl)Nc1ccc2oc(-c3ccccc3F)nc2c1 | 1% | 17% | i | -8 | i | 19%
